A selection: hits, their analogues and other compounds. The true share with any hit is near 7.9%.
MCF10A rerep = A quantitative high throughput screen for small molecules that induce DNA re-replication in MCF 10a normal breast cells; actives 2.9% (n = 350,000); Potency, µM (doses to about 46.1 µM), inactives show top-dose activity, positive = re-replication, hits mostly activators; AID 624296, 2012; MCF 10A DNA re-replication, Hoechst nuclear intensity, 48 h; note: % of control where 0% means no effect; nearly all actives have a fitted effect of over 50% in size
SW480 rerep = A quantitative high throughput screen for small molecules that induce DNA re-replication in SW480 colon adenocarcinoma cells; SW480 DNA re-replication, Hoechst DNA content imaging, 48 h; Potency, µM (doses to about 46.1 µM), without a hit: top-dose re-replication activation, actives largely listed as activators; actives 1.8% (n = 340,000); note: % of control where 0% means no effect; nearly all actives have a fitted effect of over 55% in size
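First, 250 cells per well were seeded. Next, compound or vehicle (23 nL) was pinned in, plates sat 48 hr at 37 C. Finally Hoechst was added for 40 min before fluorescence scanning.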
HT1080 IDH1KD tx = qHTS for induction of synthetic lethality in tumor cells producing 2HG: qHTS for the HT-1080-IDH1KD cell line. Potency, µM (top dose mostly 46.1 µM), for the others: at the highest dose activity, negative = toxicity, hits mostly cytotoxic. HT-1080 IDH1 knockdown viability, ATP luminescence, 48 h. AID 686971, 2013. actives 2% (n = 360,000);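 note: 0% = DMSO wells and -100% = cell-free medium wells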
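Luminescent ATP read-out (CellTiter-Glo, 10 min at room temperature) after 48 h compound exposure at 37 °C gave viability of IDH1-knockdown HT-1080 cells. Activity was normalised to DMSO and cell-free wells, then fitted as concentration-response curves.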
KB-3-1 tox = qHTS assay for MDR1-selective chemotherapeutics: Primary screen using the parental adenocarcinoma cell KB-3-1. actives 1.4% (n = 400,000). AID 1347075, 2019. Potency, µM (top dose mostly 46.1 µM), usual class: cytotoxic. KB-3-1 viability, CellTiter-Glo ATP luminescence, 72 h; note: % is set by controls: 0 for no effect and ±100 for the full control effect; nearly all actives have a fitted effect of over 60% in size
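KB-3-1 parental drug-naive adenocarcinoma cells in DMEM/10% FBS, incubated 72 h at 37 C with pin-transferred compounds across a concentration series. Viability by CellTiter-Glo luminescence; concentration-response curves fitted after normalization.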
HT1080NT lethal = qHTS for induction of synthetic lethality in tumor cells producing 2HG: qHTS for the HT-1080-NT fibrosarcoma cell line; AID 686970, 2013; HT-1080-NT fibrosarcoma viability, CellTiter-Glo ATP luminescence, 48 h; Potency, µM (top dose mostly 46.1 µM), inactives show at the highest dose activity, negative = less viability, hits mostly cytotoxic; actives 1.6% (n = 360,000);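 note: NT is the 2HG producing partner of a matched IDH1 knockdown line; 0% = DMSO-treated cells and -100% = media-only wells without cells; nearly all actives have a fitted effect of over 55% in size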
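Luminescent CellTiter-Glo readout after 48 hours of compound exposure at 37 degrees C defined viability of HT-1080-NT cells. Activity was normalized to DMSO wells and cell-free media wells; concentration-response curves were fitted and assigned curve classes.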
KB-V1 MDR tox = qHTS assay for MDR1-selective chemotherapeutics: Primary screen using the drug-selected MDR subline cells KB-V1 | KB-V1 MDR cells viability, CellTiter-Glo, 72 h | Potency, µM (doses to about 46.1 µM), most hits filed as cytotoxic | actives 3.4% (n = 400,000) | AID 1347076, 2019; note: % is set by controls: 0 for no effect and ±100 for the full control effect; nearly all actives have a fitted effect of over 60% in size
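Following 72 h at 37 degrees C with compound, KB-V1 cell viability was read by CellTiter-Glo luminescence, medium being phenol-red-free DMEM plus 10% FBS; concentration-response parameters came from normalized, curve-fitted qHTS data.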
* hit, by the source's call; i = inactive; ? = inconclusive; . = no result given; ! = not confirmed by another sample; [ ] = remark or other dose. Calls come from the whole dose curve; as a rule, active = well fitted curve in the direction sought with a large enough effect; inconclusive = small, poorly fitted or top-dose-only effect, or another doubt; inactive = no such curve, though single readings can be large; an effect the other way counts as inactive or inconclusive. Potency is the fitted concentration of half-maximal effect.

SMILES | MCF10A rerep | SW480 rerep | HT1080 IDH1KD tx | KB-3-1 tox | HT1080NT lethal | KB-V1 MDR tox
COc1ccccc1N1CCN(S(=O)(=O)c2c(C)ccc3nsnc23)CC1 | 15% | 0% | ? | i | -19% | i
CC1=CC(O)C(O)C2(C)C1CC1OC(=O)CC3C(C)C(O)C(=O)C2C13CO (centres undefined) | 0% | ? | -9% | 18µM* | -2% | i
COc1ccc(NC(=O)c2cccn(Cc3ccc(Cl)cc3)c2=O)c(OC)c1 | . | . | . | i | . | ?
CC1=C(C(=O)Nc2ccccc2)C(c2ccc(C)cc2)N=C(Nc2nc3ccccc3o2)N1 (centres undefined) | ? | ? | 11µM* | i | ? | i
C=C1CC2C(CC[C@]3(C)C(=O)CCC23)[C@]2(C)C=CC(=O)C=C12 (some centres undefined) | 21% | 12% | . | . | . | .
COc1cc2c(c(OC)c1OC)-c1ccc(O)c(=O)cc1[C@@H](NC(C)=O)CC2 | 16µM* | 18µM* | 5.2µM* | ? | 6.5µM* | ?
COC1CC(O[C@H]2/C(C)=C/CC3CC(C[C@]4(CCC(C)C(C5CCCCC5)O4)O3)OC(=O)[C@H]3C=C(C)/C(=N/O)C4OC/C(=C\C=C\[C@@H]2C)[C@@]43O)OC(C)C1O (some centres undefined) | ? | 8% | . | . | . | .
CCOC(=O)c1c(C)n(Cc2ccc(F)cc2)c2ccc(O)cc12 | 6% | ? | -3% | ? | -8% | 16µM*
CC12NC(Cc3ccccc31)c1ccccc12 (centres undefined) | -1% | -2% | . | . | . | .
CCCCn1nnnc1C(c1cccc2ccccc12)N1CCC2(CC1)C(=O)NCN2c1ccccc1 (centres undefined) | . | . | ? | ? | ? | 21µM*
COCCCn1c(N)c(C(=O)OC(C)COC)c2nc3ccccc3nc21 (centres undefined) | 5% | 3% | -3% | i | -4% | ?
C=CCc1cc(OC)c2c(c1)OCO2 | 0% | -10% | 14% | i | 6% | i
CCOC(=O)CN1C(=O)N[C@@H](c2cccc(C(F)(F)F)c2)C(C(C)=O)=C1C | ? | -9% | 1% | i | 5% | i
Cc1ccccc1N1CCN(Cc2c[nH]c3ccccc23)CC1 | ? | 12% | 1.3µM* | i | ? | i
COc1ccc(NC(=S)Nc2ncccc2C)c(OC)c1 | -8% | ? | 10µM* | i | 7.1µM* | i
O=C(Nc1ccc(Cl)cc1)Nc1ccc(Cl)c(Cl)c1 | ? | ? | ? | ? | ? | 21µM*!
O=C(CO)C(O)C(O)C(O)CO (centres undefined) | -9% | ? | 1% | i | 0% | i
CC(C)CCNc1nnnc2c1sc1nc(N3CCOCC3)c3c(c12)CC(C)(C)SC3 | ? | -3% | 12% | i | 17% | ?
CCC(=NCCO)c1c(O)n(C2CCCCC2)c(=O)[nH]c1=O | 1% | 1% | 4% | i | 7% | i
CCOC(=O)[C@]12Cc3cc(OC)c(OC)cc3[C@H]1N(Cc1ccccc1)C(=O)c1ccccc12 | 11% | -4% | -3% | i | 0% | ?
Cc1cc(C(=O)Nc2sc3c(c2C#N)CCC3)no1 | 8.2µM* | ? | ? | ? | 10µM* | 16µM*
C[C@H](CO)N1C[C@H](C)[C@H](CN(C)S(=O)(=O)c2ccccc2)Oc2ccc(NC(=O)NC3CCCCC3)cc2CC1=O | ? | 18% | -15% | i | -6% | i
CC1=C(O)C(=O)C=C2C1=CC=C1C2(C)CCC2(C)C3CC(C)(C(=O)O)CCC3(C)CCC12C (centres undefined) | ? | ? | 1.6µM* | ? | 4.6µM* | ?
O=C(CCC1CCCC1)c1c(O)c2ccccc2oc1=O | 18µM* | -8% | -1% | ? | -1% | i
O=C1CC(N2CCN(c3ccccc3)CC2)C(=O)N1CCc1ccccc1 (centres undefined) | ? | -3% | 5% | i | 5% | ?
SMILES | MCF10A rerep | SW480 rerep | HT1080 IDH1KD tx | KB-3-1 tox | HT1080NT lethal | KB-V1 MDR tox
O=C(c1ccc(N2CCCCCC2)c([N+](=O)[O-])c1)N1CCC2(CC1)OCCO2 | 23µM* | 17% | 0% | i | 0% | ?
COC(=O)C1=C(c2ccc(-c3ccccc3)c(F)c2)C[C@@H]2CC[C@H]1N2C(=O)NCCO | 15% | 0% | -1% | ? | 9% | ?
C[C@]12C=CC(=O)C=C1CC[C@@H]1[C@@H]2CC[C@@]2(C)[C@H]1CC[C@]2(C)O | 16% | 0% | . | . | . | .
Oc1cc(Cl)c(Cl)cc1Cl | 2% | -4% | . | . | . | .
CCC12CN3CC(CC)(CN(C1)C3c1ccccn1)C2=O (centres undefined) | . | . | . | i | . | i
OCCN1CCN(CCCN2c3ccccc3Sc3ccc(C(F)(F)F)cc32)CC1 | 23µM*! | ? | 23µM* | i | 13µM* | ?
CCOc1ccccc1NC(=O)c1cccn(Cc2ccccc2C)c1=O | . | . | . | i | . | ?
CC1OC(OC2C=C3CCC4C(CCC5(C)C(c6ccc(=O)oc6)CCC45O)C3(C)CC2)C(O)C(OC2OC(CO)C(O)C(O)C2O)C1O (centres undefined) | 3% | ? | 0.18µM* | ? | 0.21µM* | ?
COC(=O)C[C@]1(C(=O)OC)CN(C#N)N(c2ccc(Cl)cc2)C12c1ccccc1-c1ccccc12 | 5.2µM* | ? | 4.1µM* | 5.2µM* | 10µM* | 5.8µM*
CCOC(=O)[C@]12Cc3cc(Cl)ccc3[C@H]1N(C)C(=O)c1ccccc12 | . | . | 1% | ? | 3% | i
Oc1ccc2c3c1OC1c4[nH]c5ccccc5c4C[C@@]4(O)C(C2)N(CC2CC2)CC[C@]314 (some centres undefined) | ? | -17% | ? | i | ? | i
